Results filed as inconclusive are left out. Values without a mark were called inactive. The source made the active and inactive calls. The call rests on the fitted dose curve; in most records, active means well fitted cell-killing curve with a large enough effect; inconclusive means small, poorly fitted or top-dose-only effect, or effect the other way; inactive means no such curve, though single readings can be large or run the other way.
Potency means the concentration at half of the fitted maximal effect.

This assay is described as follows: Viability qHTS for spleen associated tyrosine kinase inhibitor (SYKi) naive MV4-11 cells (AID 1963823). Further: nearly all actives have a fitted effect of over 40% in size. To be noted: MV4-11 AML viability, CellTiter-Glo luminescence, 72 h; series mostly up to 45 µM; viability (% of control): at the top concentration. In a few lines:
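CellTiter-Glo luminescence, 10 min room-temperature incubation, gave viability. Cells: naive MV4-11 (500/well), treated 72 hr at 37 C, 5% CO2.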
(In general: In qHTS, concentration-response curves come from the screen itself.)
For `CC(=O)O[C@]1(C(C)=O)CC[C@H]2[C@@H]3CCC4=CC(=O)CCC4=C3[C@@H](c3ccc(N(C)C)cc3)C[C@@]21C`, the Potency is 25.9 µM (active).

With `C[C@]12CC[C@@H]3c4ccc(O)cc4CC[C@H]3[C@@H]1C[C@@H](O[C@@H]1O[C@H](C(=O)O)[C@@H](O)[C@H](O)[C@H]1O)[C@@H]2O`, the “viability (% of control)” value was 69.6%.

Take `O=C(O)c1ccnc2cc(-c3nc4ccccc4n3CCN3CCCCC3)sc12`: the “viability (% of control)” value was 63.9%.

On to `C[C@H](O)[C@H](O)/C=C/c1cccc(O)c1CO`, for which the “viability (% of control)” value was 100%.

With `C=CC(C)(C)c1[nH]c2ccccc2c1C[C@@H]1NC(=O)[C@H](Cc2c[nH]c3ccccc23)NC1=O`, the “viability (% of control)” value was 68% [at 17.3 µM].

As to `CCOc1c2c(c(OCC)c3ccccc13)C(=O)N(c1ccc(CC(=O)NS(=O)(=O)c3ccccc3)cc1)C2`, the “viability (% of control)” value is 89.9%.

As for `C=C(C)C1CCC(C)C12CC(O)C1(C)OC1C2OC(=O)C(N)CCC(=O)O` (stereo not given), the “viability (% of control)” value was 66.6%.

As to `C[C@@H](CN1CCC(n2c(=O)[nH]c3cc(Cl)ccc32)CC1)NC(=O)c1ccc2ccccc2c1`, the Potency was 20.6 µM (active).

`C[C@@H]1C/C=C/C=C\C=C\C=C\[C@H](O[C@@H]2O[C@H](C)[C@@H](O)[C@H](N)[C@@H]2O)C[C@@H]2O[C@](O)(C[C@@H](O)C[C@H]3O[C@@H]3/C=C/C(=O)O1)C[C@H](O)[C@H]2C(=O)O`: the “viability (% of control)” value is 60.8% [at 17.3 µM].

For the compound `CC1CCC2C(=CCC(O)C2(C)C)C1(C)Cc1c(O)cc(CO)c(C=O)c1O` (stereo not given), the Potency is 10.1 µM (active).

Regarding `O=C1NC(=O)[C@@H](c2cn3c4c(cccc24)CCC3)[C@@H]1c1c[nH]c2ccccc12`, the Potency was 1.18 µM (active).

Regarding `O=C(Nc1nc2cc(C(F)(F)F)cc(NC3CC3)n2n1)c1cccnc1`, the Potency is 3.66 µM (active).

Take `COc1cc2c(cc1O)CC[C@H]1[C@@H]2CC[C@]2(C)[C@H](O)CC[C@@H]12`: the Potency was 0.58 µM (active).

Take `CC(CCC1(O)OC2CC3C4CCC5CC(O[C@@H]6O[C@H](CO)[C@@H](O)[C@H](O)[C@H]6O[C@@H]6OC[C@@H](O)[C@H](O)[C@H]6O)C(O)CC5(C)C4CCC3(C)C2C1C)CO[C@@H]1O[C@H](CO)[C@@H](O)[C@H](O)[C@H]1O` (stereo not given in full): the viability (% of control) is 83.1% [at 9.25 µM].

Take `CC1(C)CC[C@]2(C(=O)O[C@@H]3O[C@H](CO)[C@@H](O)[C@H](O)[C@H]3O)CC[C@]3(C)C(=CCC4[C@@]5(C)C[C@H](O)[C@H](O[C@@H]6OC[C@@H](O)[C@H](O)[C@H]6O)[C@@](C)(CO)C5CC[C@]43C)C2C1` (stereo not given in full): the viability (% of control) was 96.5% [at 9.25 µM].

Turning to `CC(C)=CCC[C@](C)(O[C@@H]1O[C@H](CO)[C@@H](O)[C@H](O)[C@H]1O)[C@H]1CC[C@]2(C)[C@@H]1[C@H](O)CC1[C@@]3(C)CC[C@H](O)C(C)(C)C3[C@@H](O[C@@H]3O[C@H](CO)[C@@H](O)[C@H](O)[C@H]3O[C@@H]3OC[C@@H](O)[C@H](O)[C@H]3O)C[C@]12C` (stereo not given in full), the viability (% of control) was 84.7% [at 9.25 µM].

For the compound `C=C1C(=O)OC2/C=C(\C)CC/C=C(\C=O)C(OC)C(OC(=O)C(C)CC)C12` (stereo not given), the Potency is 3.21 µM (active).

In the case of `CC(C)=CCC/C(C)=C/CCC1(C)Oc2c(c(O)cc3c2CN(C(CCC(=O)O)C(=O)O)C3=O)CC1O` (stereo not given), the “viability (% of control)” value was 91.7% [at 17.3 µM].

As for `COc1cc(C)c(C(=O)NC2C(C)OC(OC3CCC(C)C4C3C=C(C)C3/C(C)=C\CC/C(C)=C/C5(C)C=C(C(=O)O)C(C)CC56OC(=O)/C(=C(\O)C34C)C6=O)C(O)C2(C)O)c(O)c1` (stereo not given), the viability (% of control) was 82.6% [at 9.25 µM].

Regarding `COc1cc(/C=C/C(=O)O)ccc1O[C@@H]1O[C@H](CO)[C@@H](O)[C@H](O)[C@H]1O[C@@H]1OC[C@](O)(CO)[C@H]1O`, the “viability (% of control)” value was 86% [at 17.3 µM].

With `CC/C=C\[C@H](O)[C@H](O)C1=C(C)C(=O)[C@]2(O1)C(=O)N[C@@](OC)(C(=O)c1ccccc1)[C@@H]2O`, the “viability (% of control)” value is 86.6% [at 17.3 µM].

For `CC(C)=CCc1cc(O[C@@H]2O[C@H](CO[C@@H]3OC[C@](O)(CO)[C@H]3O)[C@@H](O)[C@H](O)[C@H]2O)ccc1O`, the “viability (% of control)” value is 99.1% [at 17.3 µM].

Consider `C=C1[C@@H]2[C@H]3OC(=O)C(=C)[C@@H]3CC[C@@](C)(O)[C@@H]2C[C@@H]1O[C@@H]1O[C@H](CO)[C@@H](O)[C@H](O)[C@H]1O`, for which the “viability (% of control)” value is 80.4% [at 17.3 µM].

Regarding `CCN1CCN(Cc2ccc(NC(=O)c3ccc(C)c(Oc4ccnc5[nH]ccc45)c3)cc2C(F)(F)F)CC1`, the Potency is 0.0255 µM (active).

Regarding `CCCC(CCC)C(=O)NCc1ccc2c(cnn2-c2ccccc2OC)c1`, the Potency was 10.3 µM (active).

On to `C[C@H]1[C@H](C)CC[C@]2(C(=O)OC3OC(CO)C(O)C(O)C3O)CC[C@]3(C(=O)O)C(=CCC4[C@@]5(C)CC[C@H](O[C@@H]6O[C@@H](C)[C@H](OC7OC(CO)C(O)C(O)C7O)[C@@H](O)[C@H]6O)C(C)(C)C5CC[C@]43C)[C@H]12` (stereo not given in full), for which the viability (% of control) is 80.8% [at 9.25 µM].

As to `C=C1CCC2C(C)(C(=O)OC)CCCC2(C)C1CCC(C)CC(=O)O` (stereo not given), the “viability (% of control)” value was 63.9%.

With `CC/C=C\C[C@H]1C(=O)C=C[C@@H]1CCCCCCCC(=O)O`, the Potency was 16.4 µM (active).

`C[C@@H]1C(=O)O[C@H]2C[C@]34[C@H]5C[C@@H](C(C)(C)C)[C@]36[C@@H](OC(=O)[C@H]6O)O[C@]4(C(=O)O5)[C@]21O`: the “viability (% of control)” value was 75.3% [at 17.3 µM].

Take `Cc1cc2c(F)c(Oc3ncnn4cc(OCC(C)OC(=O)C(C)N)c(C)c34)ccc2[nH]1` (stereo not given): the Potency was 10.3 µM (active).

On to `CC(C)COc1ccc(CNC(=O)N(Cc2ccc(F)cc2)C2CCN(C)CC2)cc1`, for which the Potency is 18.4 µM (active).

Regarding `Cc1cc(C)c(CNC(=O)c2cc(-c3ccc(CN4CCOCC4)cc3)cc3c2cnn3C2CCCC2)c(=O)[nH]1`, the “viability (% of control)” value is 73.8%.

With `C=C(C(=O)O)C1CC(O)C2(C)CCCC(C)(O)C2C1` (stereo not given), the “viability (% of control)” value was 82%.

`COc1ccc(N(C(=O)Nc2c(C)cccc2C)c2cc(Nc3ccc(N4CCN(C)CC4)cc3)ncn2)c(OC)c1`: the Potency was 2.31 µM (active).

For the compound `CC1CC(=O)C2=C(C1)C1OC1C1(O)C2C(=O)c2cccc(O)c2C1O` (stereo not given), the “viability (% of control)” value is 6.09%.

In the case of `CN(CCO)C1CCN(c2ccc(Nc3ncc4c5ccnc(F)c5n(C5CCCC5)c4n3)nc2)CC1`, the Potency was 0.0355 µM (active).

As for `CCOC(=O)C1=Cc2ccc(C(F)(F)C(F)(F)F)cc2N=C(N)C1`, the Potency is 20.6 µM (active).

As to `CC(C)C1NC(=O)CNC(=O)C2CCCN2C(=O)C(Cc2c[nH]c3ccccc23)NC(=O)CNC(=O)C(Cc2ccc(O)cc2)NC(=O)CNC1=O` (stereo not given), the “viability (% of control)” value was 88.6% [at 17.3 µM].

`C[C@@H]1O[C@@H](O[C@H]2[C@H](OC(=O)[C@]34CCC(C)(C)C[C@H]3C3=CCC5[C@@]6(C)C[C@H](O)[C@H](O[C@@H]7O[C@H](CO)[C@@H](O)[C@H](O)[C@H]7O)[C@@](C)(CO)C6[C@H](O)C[C@@]5(C)[C@]3(C)C[C@H]4O)OC[C@H](O)[C@@H]2O)[C@H](O)[C@H](O)[C@H]1O[C@@H]1OC[C@@H](O)[C@H](O[C@H]2OC[C@](O)(CO)[C@H]2O)[C@H]1O` (stereo not given in full): the viability (% of control) was 84.5% [at 9.25 µM].

As for `CCC(C)n1cc(C)c2c(C(=O)NCc3c(C)cc(C)[nH]c3=O)cc(-c3ccc(N4CCNCC4)nc3)cc21` (stereo not given), the Potency was 13 µM (active).

The record behind these values is PubChem BioAssay (NCATS).
